Our source for the growth inhibition values is PubChem BioAssay (NCI).

A short description of test [1]: NCI Yeast Anticancer Drug Screen. Data for the rad50 strain (AID 155).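 Note: 0% = growth of vehicle-only cultures of the same strain.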 Conditions: S. cerevisiae rad50 strain growth inhibition; at 50.0 µM; active compounds read high. In outline:
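Yeast carrying a defined DNA repair defect were exposed to test compounds, and growth was compared with vehicle-treated controls to give percent inhibition.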

Test [2] is described as follows: NCI Yeast Anticancer Drug Screen. Data for the mec2-1 strain (AID 157). Conditions: S. cerevisiae mec2-1 strain, at 50.0 µM, active compounds read high. The gist of the method:
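Strain: mec2-1 (DNA repair/cell cycle alteration). Compound exposure, then growth measured; inhibition expressed relative to vehicle.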

Test [3] in a line: NCI Yeast Anticancer Drug Screen. Data for the sgs1 mgt1 strain (AID 161).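 Note: 0% = growth of cultures given vehicle only.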 As to conditions: S. cerevisiae sgs1 mgt1 strain, at 50.0 µM, active compounds read high. In outline:
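Genetically altered yeast, compound exposure, growth inhibition relative to vehicle.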

A short description of test [4]: NCI Yeast Anticancer Drug Screen. Data for the cln2 rad14 strain (AID 165).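 Note: 0% = growth equal to vehicle treated cultures.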 Conditions: S. cerevisiae cln2 rad14 strain, at 50.0 µM, active compounds read high. The gist of the method:
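Compounds are applied to the cln2 rad14 yeast strain, and growth is then compared with that of vehicle-treated cultures to give inhibition.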

Test [5] in a line: NCI Yeast Anticancer Drug Screen. Data for the bub3 strain (AID 167). Conditions: S. cerevisiae bub3 mutant strain, at 50.0 µM, active compounds read high. The gist of the method: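 Compounds were applied to a genetically altered yeast strain carrying a cell-cycle control defect. Growth inhibition was scored against vehicle-treated controls.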
Test [6] in a line: NCI Yeast Anticancer Drug Screen. Data for the mlh1 rad18 strain (AID 175). Conditions: S. cerevisiae mlh1 rad18 strain growth inhibition; at 50.0 µM; active compounds read high. In outline:
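Read-out is yeast growth inhibition, calculated against vehicle-only controls. The compound was applied to a strain engineered with DNA damage repair alterations.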

The panel holds about 79,000 compounds, 15% with a hit somewhere; the sample as a whole holds those more often. A number with no mark means an inactive call. Active and inactive are the calls of the source. Cut-off read from the data, not from the text of the source: active = growth inhibition above about 70%; inactive = the rest.

Take `CCC(=O)Nc1nc2c(ncn2C2OC(COC(=O)CC)C(OC(=O)CC)C2OC(=O)CC)c(=O)[nH]1` (stereo not given): the growth inhibition was -11.6% in test [1]; 5.2% in test [2]; 18.5% in test [3]; 6.25% in test [4]; 6.8% in test [5]; -7.3% in test [6].

Regarding `CCCCc1ccc(Nc2nc(OC)c3ncn(C4CC(O)C(CO)O4)c3n2)cc1` (stereo not given), the growth inhibition is 88.1% (active) in test [1]; 90.2% (active) in test [2]; 67.2% in test [3]; 57.8% in test [4]; 69.5% in test [5]; 86.8% (active) in test [6].

On to `CC(C)(C)CC(C)(C)c1ccc2c(c1)NC(C1Nc3cc(C(C)(C)CC(C)(C)C)ccc3O1)O2` (stereo not given), for which the growth inhibition in test [1] is 8.05%; in test [2], -5.8%; in test [3], -4.55%; in test [4] it was -4.4%; in test [5] it was -2.6%; in test [6], 10.8%.

Consider `O=C(C[n+]1cccc(Cl)c1)c1ccccc1`, for which the growth inhibition is -3.55% in test [1]; 7.9% in test [2]; 7.9% in test [3]; -9.7% in test [4]; -4.85% in test [5]; -0.5% in test [6].

As for `CCN(Cc1ccc(CN(CC)C(=O)c2c(-c3ccccc3)noc2C)cc1)C(=O)c1c(-c2ccccc2)noc1C`, the growth inhibition was 13.6% in test [1]; -8.1% in test [2]; 5.1% in test [3]; 17.8% in test [4]; 0.2% in test [5]; -13.6% in test [6].

With `CC(NC(=O)NCCCl)c1cccc2ccccc12` (stereo not given), the growth inhibition in test [1] is -7.25%; in test [2], -1.25%; in test [3], -2.4%; in test [4], 44.2%; in test [5] it was -8.25%; in test [6], 5.15%.

As for `CCCCC1(C=O)NC(=O)N(C)C1=O` (stereo not given), the growth inhibition in test [1] was 5%; in test [2], 2.35%; in test [3], -10.8%; in test [4] it was 5.6%; in test [5] it was 7.2%; in test [6], -9.35%.

As for `Nc1cc(=O)c2n[nH]nc2[nH]1`, the growth inhibition in test [1] is -29.9%; in test [2] it was 0.7%; in test [3], -17.1%; in test [4] it was -21.6%; in test [5], -14.3%; in test [6], -16.9%.

Regarding `COc1cc(C#N)cc(OC)c1OC`, the growth inhibition was 26% in test [1]; -14.8% in test [2]; 2.85% in test [3]; 1.45% in test [4]; 1.85% in test [5]; -12.2% in test [6].

Regarding `Cc1cn(C2OC(CO[Si](C)(C)C(C)(C)C)C(N(C)O[Si](C)(C)C(C)(C)C)C2[Se]c2ccccc2)c(=O)[nH]c1=O` (stereo not given), the growth inhibition is -15.5% in test [1]; -3.1% in test [2]; 0.5% in test [3]; -8.65% in test [4]; -9.85% in test [5]; -15.2% in test [6].

On to `COc1ccc2nc(NC(=O)C(=O)NNC(=O)c3ccncc3)sc2c1`, for which the growth inhibition was -24.5% in test [1]; -24% in test [2]; -10.1% in test [3]; 21.1% in test [4]; -22.9% in test [5]; -14.7% in test [6].

Regarding `CN(C)c1ncnc2c1ncn2C1OC(CO)C(N)C1O` (stereo not given), the growth inhibition in test [1] is 19.2%; in test [2], 3%; in test [3] it was 26.1%; in test [4], 0.55%; in test [5], 28.5%; in test [6], 20.6%.

As to `O=C(CC1=NC2NN(c3ccccc3)C(=O)C2=C1CC(=O)c1ccc(F)cc1)c1ccc(F)cc1` (stereo not given), the growth inhibition in test [1] was 40.2%; in test [2], 20.6%; in test [3] it was 23.2%; in test [4], 13.1%; in test [5], 5.65%; in test [6], 38.9%.

In the case of `O=C1OC(=O)c2ccc([N+](=O)[O-])c3c(C(=O)O)ccc1c23`, the growth inhibition was 5.1% in test [1]; -19.2% in test [2]; -22.9% in test [3]; -1.65% in test [4]; 2.55% in test [5]; 2.85% in test [6].

In the case of `Cc1c2ccccc2c(CN2CC(O)CC2C(=O)O)c2ccccc12` (stereo not given), the growth inhibition was 70.6% (active) in test [1]; 33.2% in test [2]; 63% in test [3]; 78.5% (active) in test [4]; 51.8% in test [5]; 93.8% (active) in test [6].

`COc1ccc(OC)c(NC(=O)Sc2c(Cl)c(Cl)nc(Cl)c2Cl)c1`: the growth inhibition was 18.4% in test [1]; 13.2% in test [2]; 16.2% in test [3]; -8.9% in test [4]; -0.05% in test [5]; -10.2% in test [6].

Regarding `COc1cc2c(c(OC)c1OC)CCCC2=O`, the growth inhibition in test [1] is 0.2%; in test [2] it was -10.4%; in test [3], -4.5%; in test [4] it was -130%; in test [5], -4.7%; in test [6], -4.9%.

`COc1cc2c(c(OC)c1OC)-c1ccc(SC)c(=O)cc1[C@@H](NC1OCC(O)C(O)C1O)CC2` (stereo not given in full): the growth inhibition was 20.4% in test [1]; 35.1% in test [2]; 24.1% in test [3]; 8.65% in test [4]; 21.1% in test [5]; 16.8% in test [6].

Regarding `CC1CCC2(CC1)OC(C)C(C)O2` (stereo not given), the growth inhibition in test [1] was 20.1%; in test [2], -2.4%; in test [3], 4.9%; in test [4], -34.6%; in test [5], 28.8%; in test [6] it was 10.7%.

Consider `C/C(CC(=O)NCCc1ccccc1)=N\NS(=O)(=O)c1ccc(C)cc1`, for which the growth inhibition was 37.1% in test [1]; -6.6% in test [2]; 10.2% in test [3]; 28.3% in test [4]; -4.2% in test [5]; 8% in test [6].
